# Measurements taken from the supplement of paper PMC10037445.
# Several values for one entry are separate records, joined by “and”; a condition that tells them apart may be missing. Equal values may be shown once. In all, about 2,900 compounds were measured (“NF-kB SEAP reporter activity, fold change vs agonist alone”: median about 0.99, highest 2% from about 2.6 on). The full list was thinned out, with the highest values kept by preference.
# How the values were obtained:
# RAW-Dual [1] = assay: NF-kB SEAP reporter activity, fold change vs agonist alone; higher = enhanced NF-kB activity
# Method in brief: (§1)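 Library stock was pin-tooled at 50 nL into 384-well plates of RAW-Dual macrophages (50,000 cells/well, DMEM), followed 1 h later by a PRR agonist, and the cells were kept at 37 °C, 5% CO2. Supernatant collected after 20 hours was read for IRF by QuantiLuc luminescence and for NF-κB by QuantiBlue absorbance at 620 nm. Reporter activity is fold change over agonist-alone wells, and a well counted as cytotoxic when its IncuCyte confluency was below 70% of agonist controls in both mask sets.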
# RAW-Dual [2] = assay: NF-kB SEAP reporter activity, fold change vs agonist alone; cytotoxicity flag (confluency mask): not cytotoxic; higher = enhanced NF-kB activity
# Method in brief: as §1
# RAW-Dual [3] = assay: NF-kB SEAP reporter activity, fold change vs agonist alone; cytotoxicity flag (confluency mask): cytotoxic (confluency <70% of control); higher = enhanced NF-kB activity
# Method in brief: as §1
# [4] = library stock concentration (final ~1000-fold dilution): 10 mM, cytotoxicity flag (confluency mask): not cytotoxic, agonist: Imiquimod (TLR7) […]
# [5] = library stock concentration (final ~1000-fold dilution): 10 mM, cytotoxicity flag (confluency mask): not cytotoxic, agonist: MPLA (TLR4) […]
# [6] = agonist: ODN 1826 (TLR9) 0.5 ug/mL
# [7] = agonist: Pam2CSK4 (TLR2/6) 0.1 ug/mL
# [8] = agonist: Pam3CSK4 (TLR2/1) 0.1 ug/mL
# [9] = library stock concentration (final ~1000-fold dilution): 10 mM, cytotoxicity flag (confluency mask): cytotoxic (confluency <70% of control), agonist: Imiquimod (TLR7) […]
# [10] = library stock concentration (final ~1000-fold dilution): 10 mM, cytotoxicity flag (confluency mask): cytotoxic (confluency <70% of control), agonist: MPLA (TLR4) […]
smiles,measurement,setting,value
Nc1nc(NCCNc2ncc(-n3ccnc3)c(-c3ccc(Cl)cc3Cl)n2)ccc1[N+](=O)[O-],NF-kB SEAP reporter activity,RAW-Dual [1]; [4],2.49
same,NF-kB SEAP reporter activity,RAW-Dual [1]; [5],2.25
Nc1nc(NCCNc2ncc(-n3ccnc3)c(-c3ccc(Cl)cc3Cl)n2)ccc1[N+](=O)[O-] (library stock concentration (final ~1000-fold dilution): 10 mM),NF-kB SEAP reporter activity,RAW-Dual [2]; agonist: LPS (TLR4) 0.1 ug/mL,2.5
same,NF-kB SEAP reporter activity,RAW-Dual [2]; [6],2.96
same,NF-kB SEAP reporter activity,RAW-Dual [2]; [7],1.46
same,NF-kB SEAP reporter activity,RAW-Dual [2]; [8],2.83
Cc1cncc(CN2CCC(=C3c4ccc(Cl)cc4CCc4cccnc43)CC2)c1.O=C(O)/C=C/C(=O)O (library stock concentration (final ~1000-fold dilution): 10 mM),NF-kB SEAP reporter activity,RAW-Dual [3]; agonist: LPS (TLR4) 0.1 ug/mL,0.652
same,NF-kB SEAP reporter activity,RAW-Dual [3]; [6],0.37
same,NF-kB SEAP reporter activity,RAW-Dual [3]; [7],0.456
same,NF-kB SEAP reporter activity,RAW-Dual [3]; [8],0.408
Cc1cncc(CN2CCC(=C3c4ccc(Cl)cc4CCc4cccnc43)CC2)c1.O=C(O)/C=C/C(=O)O,NF-kB SEAP reporter activity,RAW-Dual [1]; [9],1.02
same,NF-kB SEAP reporter activity,RAW-Dual [1]; [10],0.719
CCC1OC(=O)C(C)C(OC2CC(C)(OC)C(O)C(C)O2)C(C)C(OC2OC(C)CC(N(C)C)C2O)C(C)(O)CC(C)CN(C)C(C)C(O)C1(C)O.O.O (stereo unspecified) (library stock concentration (final ~1000-fold dilution): 10 mM),NF-kB SEAP reporter activity,RAW-Dual [2]; agonist: LPS (TLR4) 0.1 ug/mL,1.49
same,NF-kB SEAP reporter activity,RAW-Dual [2]; [6],0.371
same,NF-kB SEAP reporter activity,RAW-Dual [2]; [7],0.896
same,NF-kB SEAP reporter activity,RAW-Dual [2]; [8],0.978
CCC1OC(=O)C(C)C(OC2CC(C)(OC)C(O)C(C)O2)C(C)C(OC2OC(C)CC(N(C)C)C2O)C(C)(O)CC(C)CN(C)C(C)C(O)C1(C)O.O.O (stereo unspecified),NF-kB SEAP reporter activity,RAW-Dual [1]; [4],0.506
same,NF-kB SEAP reporter activity,RAW-Dual [1]; [5],1.46
COc1cc2ncc(-c3ccccc3)nc2cc1OC,NF-kB SEAP reporter activity,RAW-Dual [1]; [4],1.16
same,NF-kB SEAP reporter activity,RAW-Dual [1]; [5],1.39
Cn1cc(-c2ccc3ncc(Cc4ccc5ncccc5c4)n3n2)cn1,NF-kB SEAP reporter activity,RAW-Dual [1]; [4],1.37
same,NF-kB SEAP reporter activity,RAW-Dual [1]; [5],1.23
COc1cc(OC)cc(N(CCNC(C)C)c2ccc3ncc(-c4cnn(C)c4)nc3c2)c1,NF-kB SEAP reporter activity,RAW-Dual [1]; [9],1.76
same,NF-kB SEAP reporter activity,RAW-Dual [1]; [10],2.21
COc1cc2ncc(-c3ccccc3)nc2cc1OC (library stock concentration (final ~1000-fold dilution): 10 mM),NF-kB SEAP reporter activity,RAW-Dual [2]; agonist: LPS (TLR4) 0.1 ug/mL,1.78
same,NF-kB SEAP reporter activity,RAW-Dual [2]; [6],1.28
same,NF-kB SEAP reporter activity,RAW-Dual [2]; [7],0.915
same,NF-kB SEAP reporter activity,RAW-Dual [2]; [8],0.864
Cn1cc(-c2ccc3ncc(Cc4ccc5ncccc5c4)n3n2)cn1 (library stock concentration (final ~1000-fold dilution): 10 mM),NF-kB SEAP reporter activity,RAW-Dual [2]; agonist: LPS (TLR4) 0.1 ug/mL,1.88
same,NF-kB SEAP reporter activity,RAW-Dual [2]; [6],1.35
same,NF-kB SEAP reporter activity,RAW-Dual [2]; [7],1.31
same,NF-kB SEAP reporter activity,RAW-Dual [2]; [8],1.47
COc1cc(OC)cc(N(CCNC(C)C)c2ccc3ncc(-c4cnn(C)c4)nc3c2)c1 (library stock concentration (final ~1000-fold dilution): 10 mM),NF-kB SEAP reporter activity,RAW-Dual [3]; agonist: LPS (TLR4) 0.1 ug/mL,3.64
same,NF-kB SEAP reporter activity,RAW-Dual [3]; [6],0.427
same,NF-kB SEAP reporter activity,RAW-Dual [3]; [7],1.06
same,NF-kB SEAP reporter activity,RAW-Dual [3]; [8],1.57
Br.COc1ccc2c3c1OC1CC(O)C=CC31CCN(C)C2 (stereo unspecified) (library stock concentration (final ~1000-fold dilution): 10 mM water),NF-kB SEAP reporter activity,RAW-Dual [2]; agonist: LPS (TLR4) 0.1 ug/mL,1.12
same,NF-kB SEAP reporter activity,RAW-Dual [2]; [6],1.02
same,NF-kB SEAP reporter activity,RAW-Dual [2]; [7],1.12
same,NF-kB SEAP reporter activity,RAW-Dual [2]; [8],1.16
Br.COc1ccc2c3c1OC1CC(O)C=CC31CCN(C)C2 (stereo unspecified),NF-kB SEAP reporter activity,"RAW-Dual [1]; library stock concentration (final ~1000-fold dilution): 10 mM water, cytotoxicity flag (confluency mask): not cytotoxic, agonist: Imiquimod (TLR7) […]",0.936
same,NF-kB SEAP reporter activity,"RAW-Dual [1]; library stock concentration (final ~1000-fold dilution): 10 mM water, cytotoxicity flag (confluency mask): not cytotoxic, agonist: MPLA (TLR4) […]",0.997
CC(C)C(C(=O)O)N1C(=O)/C(=C/c2ccc(Br)cc2)SC1=S (stereo unspecified) (library stock concentration (final ~1000-fold dilution): 10 mM),NF-kB SEAP reporter activity,RAW-Dual [2]; agonist: LPS (TLR4) 0.1 ug/mL,1.12
same,NF-kB SEAP reporter activity,RAW-Dual [2]; [6],0.953
same,NF-kB SEAP reporter activity,RAW-Dual [2]; [7],0.947
same,NF-kB SEAP reporter activity,RAW-Dual [2]; [8],1.05
CC(C)C(C(=O)O)N1C(=O)/C(=C/c2ccc(Br)cc2)SC1=S (stereo unspecified),NF-kB SEAP reporter activity,RAW-Dual [1]; [4],0.992
same,NF-kB SEAP reporter activity,RAW-Dual [1]; [5],1.01
CC1(C)C(C(=O)O)N2C(=O)CC2S1(=O)=O (stereo unspecified) (library stock concentration (final ~1000-fold dilution): 10 mM),NF-kB SEAP reporter activity,RAW-Dual [2]; agonist: LPS (TLR4) 0.1 ug/mL,1.04 and 0.881
same,NF-kB SEAP reporter activity,RAW-Dual [2]; [6],1.01 and 1.03
same,NF-kB SEAP reporter activity,RAW-Dual [2]; [7],0.96 and 1.14
same,NF-kB SEAP reporter activity,RAW-Dual [2]; [8],1.05 and 1.19
Cl.O=c1[nH]ccc2c(S(=O)(=O)N3CCCNCC3)cccc12 (library stock concentration (final ~1000-fold dilution): 10 mM),NF-kB SEAP reporter activity,RAW-Dual [2]; agonist: LPS (TLR4) 0.1 ug/mL,1.22
same,NF-kB SEAP reporter activity,RAW-Dual [2]; [6],0.968
same,NF-kB SEAP reporter activity,RAW-Dual [2]; [7],1.05
same,NF-kB SEAP reporter activity,RAW-Dual [2]; [8],1.23
Cl.O=c1[nH]ccc2c(S(=O)(=O)N3CCCNCC3)cccc12,NF-kB SEAP reporter activity,RAW-Dual [1]; [4],1
same,NF-kB SEAP reporter activity,RAW-Dual [1]; [5],0.986
COc1ccc(Cn2ccc3ccc(C(=O)NO)cc32)cc1,NF-kB SEAP reporter activity,RAW-Dual [1]; [4],0.789
same,NF-kB SEAP reporter activity,RAW-Dual [1]; [5],0.903
CCN(CC)Cc1ccc2cc(COC(=O)Nc3ccc(C(=O)NO)cc3)ccc2c1.Cl.O,NF-kB SEAP reporter activity,RAW-Dual [1]; [4],0.805
same,NF-kB SEAP reporter activity,RAW-Dual [1]; [5],1.17
COc1ccc(Cn2ccc3ccc(C(=O)NO)cc32)cc1 (library stock concentration (final ~1000-fold dilution): 10 mM),NF-kB SEAP reporter activity,RAW-Dual [2]; agonist: LPS (TLR4) 0.1 ug/mL,0.996
same,NF-kB SEAP reporter activity,RAW-Dual [2]; [6],0.62
same,NF-kB SEAP reporter activity,RAW-Dual [2]; [7],0.788
same,NF-kB SEAP reporter activity,RAW-Dual [2]; [8],0.588
CCN(CC)Cc1ccc2cc(COC(=O)Nc3ccc(C(=O)NO)cc3)ccc2c1.Cl.O (library stock concentration (final ~1000-fold dilution): 10 mM),NF-kB SEAP reporter activity,RAW-Dual [2]; agonist: LPS (TLR4) 0.1 ug/mL,7.02
same,NF-kB SEAP reporter activity,RAW-Dual [2]; [6],0.922
same,NF-kB SEAP reporter activity,RAW-Dual [2]; [7],1.87
same,NF-kB SEAP reporter activity,RAW-Dual [2]; [8],1.04
COCc1ccc(-c2ccc3ncc(C(N)=O)c(NC(C)C4CCOCC4)c3c2)cn1 (stereo unspecified) (library stock concentration (final ~1000-fold dilution): 10 mM),NF-kB SEAP reporter activity,RAW-Dual [2]; agonist: LPS (TLR4) 0.1 ug/mL,1.75
same,NF-kB SEAP reporter activity,RAW-Dual [2]; [6],1.19
same,NF-kB SEAP reporter activity,RAW-Dual [2]; [7],1.45
same,NF-kB SEAP reporter activity,RAW-Dual [2]; [8],2.13
COCc1ccc(-c2ccc3ncc(C(N)=O)c(NC(C)C4CCOCC4)c3c2)cn1 (stereo unspecified),NF-kB SEAP reporter activity,RAW-Dual [1]; [4],0.993
same,NF-kB SEAP reporter activity,RAW-Dual [1]; [5],1.35
